Reference: PubChem BioAssay (NCI)
Where “and” joins values, the source holds several entries; their conditions need not be identical. Equal entries are not always repeated. About 79,000 compounds went through this panel and 15% of them were active in at least one assay; those are over-represented in the sample as a whole. Rule as the data show it: active = growth inhibition above about 70%; inactive = the rest.

Experiments:
[1] = NCI Yeast Anticancer Drug Screen. Data for the rad50 strain (AID 155);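 also: 0% = growth of vehicle-only cultures of the same strain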; conditions: S. cerevisiae rad50 strain growth inhibition, hits give high values; at 50.0 µM unless noted
Method in brief: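 Inhibition values express reduced yeast growth in compound-treated cultures relative to vehicle-treated controls.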

[2] = NCI Yeast Anticancer Drug Screen. Data for the mec2-1 strain (AID 157); conditions: S. cerevisiae mec2-1 strain, hits give high values; at 50.0 µM unless noted
Method in brief: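 Using mec2-1 yeast: add compound, measure growth, express inhibition versus vehicle-treated cultures.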

[3] = NCI Yeast Anticancer Drug Screen. Data for the sgs1 mgt1 strain (AID 161);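 also: 0% = growth of cultures given vehicle only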; conditions: S. cerevisiae sgs1 mgt1 strain, hits give high values; at 50.0 µM unless noted
Method in brief: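 Compounds are added to genetically altered yeast, and growth is compared with cultures given vehicle alone to give percent inhibition.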

[4] = NCI Yeast Anticancer Drug Screen. Data for the cln2 rad14 strain (AID 165);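 also: 0% = growth equal to vehicle treated cultures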; conditions: S. cerevisiae cln2 rad14 strain, hits give high values; at 50.0 µM unless noted
Method in brief: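 Yeast strain cln2 rad14, bearing defects in cell cycle control and DNA repair, serves as the test system; values reflect growth inhibition compared with vehicle.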

[5] = NCI Yeast Anticancer Drug Screen. Data for the bub3 strain (AID 167); conditions: S. cerevisiae bub3 mutant strain, hits give high values; at 50.0 µM unless noted
Method in brief: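 Steps: expose the mutant yeast strain to compound; grow alongside vehicle-treated cultures; measure growth; express inhibition against the vehicle cultures.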

[6] = NCI Yeast Anticancer Drug Screen. Data for the mlh1 rad18 strain (AID 175); conditions: S. cerevisiae mlh1 rad18 strain growth inhibition, hits give high values; at 50.0 µM unless noted
Method in brief: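 Steps: expose repair-defective yeast to compound; measure growth; express inhibition against vehicle-treated controls.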

Measured: growth inhibition

O=C(CCCC(=O)N/N=C/c1ccccc1O)N/N=C\c1ccccc1O
inactive: [1] 4.55% | [2] -6.65% | [3] -20.4% | [4] 3.35% | [5] -3.5% | [6] -12.9%

C=CCSCc1ccccc1
inactive: [1] 4.55% | [2] 2.95% | [3] -13.6% | [4] 3.8% | [5] -2.15% | [6] 19.7%

COc1ccc(C2=C(c3ccccc3)C(=O)C3(c4ccccc4)CC23c2ccc(OC)cc2)cc1 (stereo unspecified)
inactive: [1] -1.25% | [2] 17.6% | [3] 15.5% | [4] 1.85% | [5] 1.15% | [6] 4.7%

Cn1c(=O)c2nc(SCC(=O)O)n(C)c2n(C)c1=O
inactive: [1] 3.6% | [2] 6.2% | [3] 7.4% | [4] -10.1% | [5] 5.35% | [6] 3.2%

CCCCCCCCC1OC1CCCCCCCCOCC(O)CO (stereo unspecified)
inactive: [1] 18.9% | [2] -9.95% | [3] -1.9% | [4] -1.2% | [5] -0.6% | [6] -1.6%

O=C(O)C1CC(=O)N(Cc2ccccc2)C1 (stereo unspecified)
inactive: [1] 32.8% | [2] 33.3% | [3] 34.6% | [4] 6.45% | [5] 26.7% | [6] 34%

COc1ccc(C(=O)O)c(Cc2ccc3ccccc3c2)c1
inactive: [1] 0.4% | [2] -4.7% | [3] 4.3% | [4] 10% | [5] -5.95% | [6] 36%

Cn1ccn(C2CCCCC2)c1=O
inactive: [1] 3.35% | [2] 5.1% | [3] -0.25% | [4] -12.3% | [5] 35% | [6] 7.95%

CCOCCOC(=O)COc1ccccc1
inactive: [1] 12.8% | [2] 16.4% | [3] 17.6% | [4] 7% | [5] -7.85% | [6] 3.65%

CCN(CC)C(=O)C1CCN(CCOc2ccccc2)CC1
inactive: [1] -14.2% | [2] 13.2% | [3] 1.55% | [4] -10% | [5] -0.25% | [6] -26%

C=C(C)C1CCC2(C)C1CCC1(C)C2CCC2C3(C)C4OC(OC4=O)C(C)(C)C3CCC21C (stereo unspecified)
inactive: [1] -0.8% | [2] -20% | [3] 11.8% | [4] 0.1% | [5] 17.6% | [6] -53%

CCC(O)C(C)(C)[N+](=O)[O-] (stereo unspecified)
inactive: [1] 3.35% | [2] -3.25% | [3] -2.6% | [4] -2.05% | [5] -0.8% | [6] 0.35%

COC(=O)c1ccccc1NC(=O)Nc1ncccn1
inactive: [1] -5.3% | [2] 2.4% | [3] -7.2% | [4] -10.1% | [5] -11.2% | [6] -11.5%

CCOc1ccc(N=Nc2c(N)nc(N)[nH]c2=O)cc1
inactive: [1] 26.3% | [2] 23.6% | [3] 17.4% | [4] 19.9% | [5] -1.25% | [6] 24.1%

O=C1NCCCC1C(=O)Nc1cccc2c1NCCC2 (stereo unspecified)
inactive: [1] -10.2% | [2] -40.4% | [3] 0.95% | [4] -1.45% | [5] 39.6% | [6] -32.4%

O=C(O)c1cccnc1C(=O)O
inactive: [1] -23.8% and 10.8% | [2] -8.85% and -5.35% | [3] 2.65% and -2.2% | [4] -30.2% and 10.3% | [5] -12% and -28.2% | [6] 3.9% and 8.65%

CCNc1cc(Cl)c(C(=O)O)cc1[N+](=O)[O-]
inactive: [1] -8.8% | [2] 20.9% | [3] 15.3% | [4] -22.7% | [5] -8.75% | [6] -8.65%

O=C1C(=O)c2ccccc2C(O)=C1CN1CCOCC1
inactive: [1] 31.6% | [2] 32.1% | [3] 14.4% | [4] 4.65% | [5] 28% | [6] 8.85%

O=C(c1ccc(Cl)cc1)c1ccccc1C(=O)c1ccc(Cl)cc1
inactive: [1] 0.8% | [2] -12.1% | [3] 6.6% | [4] -4.45% | [5] 23% | [6] 15.1%

CN1NC(c2ccccc2)=C(C#N)C(=O)CC1c1ccccc1 (stereo unspecified)
inactive: [1] 6.8% | [2] -2.5% | [3] 13.1% | [4] -1.4% | [5] 8.95% | [6] 10.2%

NC(=O)c1ccc[n+]([O-])c1
inactive: [1] 15.1% | [2] -0.5% | [3] 6.35% | [4] 6.6% | [5] 2.65% | [6] -1.75%

COc1cc2c3c([nH]c2c(OC)c1OC)CCN(Cc1ccccc1)C3
inactive: [1] -27.7% | [2] -15.1% | [3] -10.2% | [4] 6.1% | [5] -0.7% | [6] 10.8%

O=C1C(N2CCCCC2)=C(c2ccccc2)c2ccccc21
inactive: [1] 5.1% | [2] 7.5% | [3] -3.6% | [4] -28.9% | [5] 17.1% | [6] -10.2%

Nc1ccc(S(=O)(=O)CCCl)cc1
inactive: [1] 8.7% | [2] 0.95% | [3] 18.5% | [4] 22.2% | [5] 13.7% | [6] 11.6%

CCOC(=O)N1CCN(C(=O)CC(C)=O)CC1
inactive: [1] 2.35% | [2] -32.5% | [3] -0.15% | [4] 19.1% | [5] 4.45% | [6] 16.6%

CN(C=O)c1c(F)cc(N=Nc2ccccc2)cc1F
inactive: [1] 2.8% | [2] 1.15% | [3] 6.65% | [4] -16.1% | [5] 2.25% | [6] 9.7%

C/C(=N\NS(=O)(=O)c1c(C)cc(C)cc1C)c1ccc[n+]([O-])n1
inactive: [1] 3.95% | [2] 0.2% | [3] -8.4% | [4] 15.1% | [5] -12.8% | [6] -6.7%

CN(CCNC(=O)C1CCCCC1C(=O)O)c1ccccc1 (stereo unspecified)
inactive: [1] 5% | [2] 22.3% | [3] 1% | [4] 0.15% | [5] 13.6% | [6] -10.2%

COC(=O)C1(c2ccccc2)N=C(c2ccc(C)cc2)ON1c1ccccc1 (stereo unspecified)
inactive: [1] -5.95% | [2] 7.05% | [3] -7.85% | [4] 12.7% | [5] -1% | [6] 10.1%

CCCCN(CCCC)CC(C(=O)Nc1ccc([N+](=O)[O-])cc1[N+](=O)[O-])/C(C)=N\NC(=O)c1ccncc1 (stereo unspecified)
inactive: [1] 22.7% | [2] -3.65% | [3] 11.8% | [4] -65.1% | [5] 2.55% | [6] 18.1%

CC(=O)NNS(=O)(=O)c1ccccc1
inactive: [1] 8.1% | [2] 28.6% | [3] 4.15% | [4] -1.15% | [5] -17.9% | [6] 16.8%

CCCCCCCCCCCCCCCCCC(=O)N/N=C/c1cc(C(C)(C)C)c(O)c(C(C)(C)C)c1
inactive: [1] -32.6% | [2] 13.7% | [3] -14.1% | [4] -35.2% | [5] -1.1% | [6] 2.45%

O=C(OC1c2cccc3cccc(c23)C1O)c1ccccc1 (stereo unspecified)
inactive: [1] 8.2% | [2] -2.45% | [3] 1.55% | [4] 2.65% | [5] 5.85% | [6] 1.75%

N#Cc1ccc(CC(=O)c2ccccc2)cc1
inactive: [1] -6.05% | [2] 12.8% | [3] 0.45% | [4] -27.4% | [5] -0.75% | [6] 3.15%

CCOC(=O)c1cc2c(-c3ccccc3)c(-c3ccccc3)c(-c3ccccc3)c(-c3ccccc3)n2n1
inactive: [1] 10.2% | [2] 15.2% | [3] 0.25% | [4] 31.9% | [5] -1.45% | [6] -0.4%

C=C1C(=O)O[C@@H]2O[C@@]3(C)CC[C@H]4[C@H](C)CC[C@@H]1[C@@]24O3
inactive: [1] 26.6% | [2] 26.9% | [3] 52.1% | [4] 22% | [5] 12.2% | [6] 40.5%

CN(C)c1ccc(N)c(N)c1
inactive: [1] -13.5% | [2] -34.8% | [3] -4.45% | [4] 12.1% | [5] 5.95% | [6] -12.9%

CCC(=O)OCC(CC(=O)NCCc1ccccc1)=NCCc1ccccc1
inactive: [1] 18.6% | [2] -0.6% | [3] 16.6% | [4] 9.15% | [5] 2.55% | [6] 14.9%

CC(=O)Oc1ccccc1C(=O)N(N)CCSc1ccc(Cl)cc1
inactive: [1] -0.45% | [2] 1.15% | [3] 11.2% | [4] -32.2% | [5] -12.5% | [6] -1%

O=C(Oc1cc2c(cc1Br)OCO2)c1cccc2ccccc12
inactive: [1] 0.85% | [2] -30.3% | [3] 9.8% | [4] -48.7% | [5] 6.95% | [6] -27.2%

O=C(c1ccccc1)c1ccc2c(Cl)ccc3c2c1CC3
inactive: [1] -2.8% | [2] -21.3% | [3] -9.75% | [4] 12.8% | [5] 7.6% | [6] -8.45%
